Compound activity as filed in PubChem BioAssay.
MBD2 inh: inhibitors of human MBD2 binding to methylated oligonucleotide; Q9UBB5; TR-FRET; inhibition, % at 4.4 µM; 370,000 tested, 0.31% active; AID 686964; in the data active = inhibition above about 13%
Target sequence (Q9UBB5 whole entry, looked up): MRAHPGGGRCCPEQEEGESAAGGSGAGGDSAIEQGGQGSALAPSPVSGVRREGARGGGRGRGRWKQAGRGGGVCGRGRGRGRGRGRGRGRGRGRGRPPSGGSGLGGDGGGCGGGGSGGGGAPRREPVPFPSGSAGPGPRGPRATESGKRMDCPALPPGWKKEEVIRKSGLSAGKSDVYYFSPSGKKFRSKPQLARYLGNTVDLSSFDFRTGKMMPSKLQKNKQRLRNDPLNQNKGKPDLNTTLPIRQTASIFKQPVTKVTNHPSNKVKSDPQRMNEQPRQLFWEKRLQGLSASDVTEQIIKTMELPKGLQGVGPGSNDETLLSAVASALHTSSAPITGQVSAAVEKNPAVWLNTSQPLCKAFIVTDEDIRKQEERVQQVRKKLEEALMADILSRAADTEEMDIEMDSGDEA
Neddyl block: inhibitors of human cullin neddylation; P61081+Q13564; calls only at 25 µM; 360,000 tested, 0.58% active; TR-FRET cullin neddylation, biochemical; in the data active = inhibition above about 36%
UHRF1 binding: human UHRF1 methylated DNA binding inhibitors; 370,000 tested, 0.75% active; inhibition, % at 4.4 µM; Q96T88; UHRF1 binding to methylated oligo, TR-FRET; in the data active = inhibition above about 21%;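 also: UHRF1 SRA domain binding a hemimethylated CpG hairpin DNA probe; 0% = median of test compound wells and 100% = reference inhibitor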
KLK7 zymogen act: proKLK7 (human) activation, primary screen. P49862. purified proKLK7, EDANS-DABCYL substrate fluorescence; 100% is mature enzyme control, 0% vehicle. activation, % at 7 µM. 370,000 tested, 0.9% active;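 active = activation above the mean of all tested compounds plus 3 SD, computed per campaign excluding outliers beyond control limits, cut at about 13% in these data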
LEDGF integ inh: blocks HIV-1 LEDGF/p75-dependent DNA integration. TR-FRET IN-LEDGF/p75 DNA integration, Eu/Cy5. inhibition, % at 3.7 µM. 370,000 tested, 0.64% active. AID 743269;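 active = inhibition above the screen-wide mean plus 3 SD, cut at about 13% in these data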;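 also: signal is the Cy5 over europium emission ratio at 671 and 618 nm; 0% = plate median of compound wells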
Rin1 Abl inh: blocks binding of human Rin1 to Abl. AID 588664. 360,000 tested, 0.4% active. P00519+Q13671. inhibition, % at 7.35 µM. TR-FRET Rin1/Abl binding, biochemical; in the data active = inhibition above about 5%, passing the limit was not always enough
* = called active by the depositor; i = inactive; . = no result shown; + = active, no number. Most compounds without a hit are left out; they make up all but 3.1% or so of the library.

SMILES	MBD2 inh	Neddyl block	UHRF1 binding	KLK7 zymogen act	LEDGF integ inh	Rin1 Abl inh
CCOc1cc(NC(=O)C2CC2)c(OCC)cc1NC(=O)c1ccccc1OCC	-5	+	-3	0	-1	0
CCOC(=O)c1c(NC(=O)C2c3ccccc3Oc3ccccc32)sc(C(N)=O)c1C	5	i	22*	0	0	-2
N#Cc1c(C(F)(F)F)cc(-c2ccc(Cl)cc2)[nH]c1=O	6	.	2	21*	2	-1
COc1ccc2nc(N3CCCCC3)c(/C=C3\SC(=S)NC3=O)cc2c1	-1	i	-2	1	-1	6.6*
Cc1ccc(NC(=O)c2cccc(S(=O)(=O)N(C)C3CCCCC3)c2)nc1	5	i	2	0	-3	-6
O=S1(=O)N=C(N(CCO)/N=C/c2ccc(Cl)cc2)c2ccccc21	-5	+	-4	0	1	-2
Cc1cnc(C(=O)OCC(=O)NC2CCCCCC2)cn1	1	i	22*	0	-1	6
O=C(NC1CCCC1)c1n[nH]c2ccccc12	-5	i	45*	0	-2	0
COC(=O)C1=NN(c2ccc(OC)cc2)C2C(=O)N(c3ccccc3OC)C(=O)C12 (stereo not drawn)	-2	i	-2	0	5	-2
O=C(O)c1ccc(-c2ccc(/C=C3\NC(=O)N(Cc4ccc(Cl)cc4)C3=O)o2)cc1Cl	22*	i	77*	0	29*	1
COc1ccc([N+](=O)[O-])cc1NC(=O)C(C)N1CCCC1 (stereo not drawn)	0	i	49*	0	2	3
COC(=O)c1cc(-c2ccc(C)c3ccccc23)c(=O)n2c1CCC2	1	.	1	1	2	.
O=C(O)c1nc(NCCc2ccccc2)ncc1Cl	3	i	1	1	1	4
CC1(c2nnnn2Cc2ccccc2)CCC(=O)N1CCc1ccc(O)cc1 (stereo not drawn)	6	i	24*	0	-2	.
Cc1cc2c(c(=O)o1)[C@@]1(C(=O)N(C)c3cc(Br)ccc31)C1=C(CCCC1=O)O2	6	.	4	0	6	.
O=C(NCCCNC(=O)c1ccc(-c2cc(Cl)ccc2Cl)o1)c1cnccn1	-8	i	-4	0	-2	-6
O=C(Nc1scc(-c2ccccc2)c1C(=O)O)c1ccccc1Cl	-8	i	1	0	8	3
Cn1c(=O)oc2cc(S(=O)(=O)N3CCN(CCO)CC3)ccc21	2	.	-1	1	0	.
O=C(N/N=C/c1ccc(-c2ccccc2C(=O)O)o1)c1cccs1	-2	i	23*	2	5	-1
Cc1cccc(N2CCN(C(=O)C3CCN(S(=O)(=O)N4CCOCC4)CC3)CC2C)c1 (stereo not drawn)	2	i	74*	0	1	0
CCCC[C@@H]1CC2=C(C(=O)OC(C)(C)O2)[C@@H](c2ccc(Cl)cc2)O1	-7	i	-1	0	5	.
CC(CO)NS(=O)(=O)c1cc(Cl)ccc1F (stereo not drawn)	12	i	26*	0	-4	-3
O=C(Nc1ccc(F)cc1F)Nc1csc2ccccc12	0	i	33*	0	-5	1
Cn1c(=O)[nH]c(=O)c2[nH]c(NCCCN3CCOCC3)nc21	5	i	23*	0	0	-6
Cc1cc(=O)oc2cc(OCC(=O)N3CCN(c4ccccc4)CC3)c(Cl)cc12	4	i	2	0	-3	-5
SMILES	MBD2 inh	Neddyl block	UHRF1 binding	KLK7 zymogen act	LEDGF integ inh	Rin1 Abl inh
O=C(Nc1ccc(Cl)cc1)Nc1cccc(C(=O)O)c1	-4	i	-2	-1	-2	6
O=C(O)CCc1ccc(-c2ccccc2)n1CC(=O)O	5	i	7	-7	6	2
CCc1c2c(nc3ccc(OC(=O)N4CCC(N5CCCCC5)CC4)cc13)-c1cc3c(c(=O)n1C2)COC(=O)[C@]3(O)CC	-9	i	-6	63*	-1	-2
O=C(/C=C/c1ccc2c(c1)OCO2)c1cccnc1	4	i	-1	0	-3	2
Cc1nc2c(c3c1[nH]c1ccccc13)C(=O)CC(C)(C)C2	-2	+	-1	1	2	-8
Cc1c(-n2cc(C(=O)c3cc(F)ccc3O)cc(C#N)c2=O)c(=O)n(-c2ccccc2)n1C	-7	i	-2	2	6	2
Cc1cc(C(F)(F)F)n2nc(-c3cnn(C)c3C(F)(F)F)c(Br)c2n1	-1	i	1	1	3	2
Cc1noc(C)c1S(=O)(=O)N(C)C[C@@H]1OCc2cn(nn2)CCCC(=O)N([C@H](C)CO)C[C@H]1C	-2	.	2	0	1	.
COc1ccccc1-c1csc(C(O)c2ccc(F)c(F)c2)n1 (stereo not drawn)	2	i	4	0	1	-2
CCN1/C(=C/c2ccc3cc(C)ccc3[n+]2C)Sc2ccc3sccc3c21	5	i	41*	0	4	-9
Cc1cccn2c(=O)c3cc(C(=O)NCc4ccco4)c(=N)n(CCc4ccccc4)c3nc12	-7	.	-14	18*	11	-5
CCOc1ccc(CC(=O)Nc2ccc(S(=O)(=O)N3CCCC3)cc2)cc1	1	i	2	0	2	1
Cc1ccc2nc(-c3cccc(Br)c3)c(Cc3cccc(Cl)c3)n2c1	-3	i	13	0	-2	-3
CC1=C(C(=O)O)N2C(=O)[C@@H](NC(=O)[C@H](N)c3ccc(O)cc3)[C@H]2SC1	5	i	3	0	-3	-1
N#CC1(C#N)COC23CCCCC2C1(C#N)C(=N)O3 (stereo not drawn)	0	+	-3	5	2	-7
O=C(CSc1nc(O)cc(=O)n1C1CCCC1)Nc1cccc(Cl)c1Cl	2	i	-3	0	-2	1
CCc1cc2c(-c3ccccc3)cc(=O)oc2c(CN2CCOCC2)c1O	1	.	-2	0	-1	1
COc1ccc([C@H]2CC(=O)C=C(c3ccc(C(=O)O)cc3)C2)cc1OC	1	i	0	1	-2	2
COc1cccc(NC(=S)N(CCN(C)C)Cc2cccs2)c1	8	i	21*	0	1	-1
COCc1cc(=O)n2[nH]c(N)nc2n1	-3	i	4	0	-1	-1
CSC1SCC2C(=O)N(C)C(C(C)C)C(=O)OCC(NC(=O)c3cnc4ccccc4n3)C(=O)NC(C)C(=O)N(C)C1C(=O)N(C)C(C(C)C)C(=O)OCC(NC(=O)c1cnc3ccccc3n1)C(=O)NC(C)C(=O)N2C (stereo not drawn)	95*	i	-35	0	-51	0
Fc1cccc(Cl)c1C1SCc2nc3ccccc3n21 (stereo not drawn)	-1	i	-1	-1	0	4
O=C(CCN1C(=O)c2ccccc2C1=O)NCc1ccc(F)cc1	5	i	3	-1	-1	2
O=C1c2ccccc2NC2(CCCC2)N1O	2	i	80*	2	-2	0
